The source of these data is PubChem BioAssay AID977607 (Broad Institute, 2014).

Out of some 1,500 compounds screened, about 460 (31%) were called active. Inconclusive results (about 1%) are left out.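 How the source made its calls: active means curve reaches 40% activation over neutral controls at an AC40 no higher than the top valid tested concentration; inconclusive means no clear call, values can overlap the other calls; inactive means signal moving opposite to the expected increase, and the rest.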 Not all results are given here. Potency and affinity values are given separately.

The assay can be described thus: GLuc-reported insulin release enhancers, glucose-stimulated beta cells – cell-based, INS-1E, Gaussia luciferase, luminescence, cherry-pick, set 2, dose response (AID 977607).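 Further: 0% = median of the plate neutral control wells.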 As to conditions: INS-1E GLuc insulin secretion reporter, 2-3 h, stronger effect = higher value; at 35 µM, 100% = signal doubled over neutral wells unless noted.
For `CN(Cc1ccccc1)C(=S)NC(=O)c1ccc(-c2ccccc2)cc1`, the max activation was -29.1% [at 3.8 µM, 100% = signal doubled over neutral wells] (inactive). Take `COc1cc(NC(=O)c2c(-c3ccccc3Cl)noc2C)c2ncccc2c1`: the max activation is -28.8% [at 11 µM, 100% = signal doubled over neutral wells] (inactive).

With `Cc1cccnc1NC(=O)c1ccc(S(=O)(=O)N2CCCCC2)cc1`, the max activation was -21.1% [at 3.8 µM, 100% = signal doubled over neutral wells] (inactive). `CC1CC(C)CN(CC(O)COCc2ccccc2F)C1` (stereo not given): the max activation was -21.2% [at 0.0016 µM, 100% = signal doubled over neutral wells] (inactive). The result for `COc1ccc(OC)c(N(CC(=O)NN=C2CCN(C)CC2)S(=O)(=O)c2ccccc2)c1` reads -25.4% [at 0.135 µM, 100% = signal doubled over neutral wells] (inactive); that for `CC(NC(=O)C1CCCN1S(=O)(=O)c1ccc2c(c1)n(C)c(=O)c(=O)n2C)c1ccccc1` (stereo not given), -14.2% [at 0.015 µM, 100% = signal doubled over neutral wells] (inactive); that for `c1cc2c(cc1CN1CCN(C3CCCCCC3)CC1)OCO2`, -12.6% [at 0.135 µM, 100% = signal doubled over neutral wells] (inactive). With `Cc1cc(S(=O)(=O)NCc2cccnc2)ccc1F`, the max activation is -23% [at 3.8 µM, 100% = signal doubled over neutral wells] (inactive).

Turning to `O=C(Nc1nonc1NC(=O)c1cccs1)c1cccs1`, the max activation was -48.2% (inactive). Take `COC(=O)c1sc2ccccc2c1NC(=O)c1cccs1`: the max activation was -14.7% [at 0.046 µM, 100% = signal doubled over neutral wells] (inactive). For the compound `Cc1cc(C)nc(NC(=O)c2ccc(Cl)cc2Cl)n1`, the max activation was -21.7% [at 0.135 µM, 100% = signal doubled over neutral wells] (inactive). Regarding `Cc1ccc(NC(=O)c2cccs2)cc1NC(=O)c1ccccc1Cl`, the max activation is 18.8% [at 1.2 µM, 100% = signal doubled over neutral wells] (inactive).

Take `CCCCNC(=O)c1ccccc1NC(=O)C1=C(C)OCCS1`: the max activation is -8.81% [at 0.005 µM, 100% = signal doubled over neutral wells] (inactive).

With `CCOC(=O)c1nc(NCc2cccnc2)c2ccccc2n1`, the max activation is -21% [at 1.2 µM, 100% = signal doubled over neutral wells] (inactive).

In the case of `O=C(O)CCCC(=O)N1CCN(c2nc(-c3ccccc3)c3ccccc3n2)CC1`, the max activation is 16.9% [at 0.42 µM, 100% = signal doubled over neutral wells] (inactive). Consider `CS(=O)(=O)N1CCN(c2ccccc2NC(=O)c2ccco2)CC1`, for which the max activation is 22.3% (inactive). In the case of `O=C(Nc1ccccc1N1CCOCC1)C1=NN(c2ccccc2)C(=O)CC1`, the max activation was 16.2% (inactive). Regarding `CC1(C(=O)NCC2CCCCC2)CCN1CCc1ccccc1` (stereo not given), the max activation is -18.8% [at 0.0016 µM, 100% = signal doubled over neutral wells] (inactive).

With `CC(C)(C)OC(=O)N1CCCN(C(=O)c2ccc(Cl)cc2)CC1`, the max activation is -21.4% [at 0.135 µM, 100% = signal doubled over neutral wells] (inactive). As for `CN1CCN(C(=O)c2cccc(-c3cnc4cnc(-c5ccccc5Oc5ccccc5)cn34)c2)CC1`, the figure is -43% (inactive); as for `N#CN=CN1CC=C(c2ccc(Cl)cc2)CC1`, 30.6% [at 3.8 µM, 100% = signal doubled over neutral wells] (inactive); as for `CC1=NN(C(N)=S)C(=O)C1N=Nc1ccccc1C` (stereo not given), -15.4% (inactive). With `Cc1cc(C)n(-c2nc(NCCN(C)C)c3c4c(sc3n2)CCCC4)n1`, the max activation was 22.9% (inactive). On to `O=C(Cn1[nH]c(=O)c2ccccc2c1=O)OCC(=O)c1ccc(F)cc1`, for which the max activation is -10.7% [at 0.046 µM, 100% = signal doubled over neutral wells] (inactive). As for `CC(=O)Nc1nc(CC(C)C)cc(-c2ccco2)c1C#N`, the max activation is -15.6% [at 0.135 µM, 100% = signal doubled over neutral wells] (inactive). Consider `CCOC(=O)c1sc2ncn(/N=C/c3cccnc3)c(=O)c2c1C`, for which the max activation is -22.4% [at 0.0016 µM, 100% = signal doubled over neutral wells] (inactive). For the compound `Cc1cccc(C)c1NC(=O)NC1CCc2ccccc21` (stereo not given), the max activation is -27.2% (inactive). As for `Cc1noc(C)c1NC(=O)N(C)C[C@H]1Oc2c(NC(=O)C3CCCCC3)cccc2C(=O)N([C@H](C)CO)C[C@@H]1C`, the figure is -26.4% [at 0.015 µM, 100% = signal doubled over neutral wells] (inactive); as for `COc1ccc(C(=O)c2cnc[nH]2)cc1OC`, -12% [at 0.015 µM, 100% = signal doubled over neutral wells] (inactive). Turning to `CCC(c1nnnn1-c1ccc2c(c1)OCCO2)N1CCc2ccccc2C1` (stereo not given), the max activation was 36.8% [at 1.2 µM, 100% = signal doubled over neutral wells] (inactive). The result for `COc1ccc(-c2nc(CCNC(=O)c3ccco3)cs2)cc1OC` reads 53% [at 0.015 µM, 100% = signal doubled over neutral wells] (inactive). With `COc1ccc(N2CC(NS(=O)(=O)c3cccs3)CC2=O)cc1OC` (stereo not given), the max activation was -12.7% [at 11 µM, 100% = signal doubled over neutral wells] (inactive).

For the compound `COc1ccc(C2=NN(C(=O)c3ccco3)C(c3ccco3)C2)cc1OC` (stereo not given), the max activation is 9.84% [at 0.42 µM, 100% = signal doubled over neutral wells] (inactive). With `COc1ccc2c(c1)[C@@]1(OCCC=C[C@H]1C)C(=O)N2CC1CC1`, the max activation was 15.8% [at 11 µM, 100% = signal doubled over neutral wells] (inactive). As for `O=C(NNC(=O)c1cc2cc3ccccc3nc2s1)c1cccc(C(F)(F)F)c1`, the figure is -20.1% [at 0.015 µM, 100% = signal doubled over neutral wells] (inactive). For the compound `CC(C)Cc1nc2oc3c(NCc4cccnc4)ncnc3c2c2c1CCC2`, the max activation was 30.3% [at 0.42 µM, 100% = signal doubled over neutral wells] (inactive). For `CCc1ccc2c(c1)cc(CN(Cc1ccco1)C(C)=O)c1nnnn12`, the max activation is -18.4% [at 0.005 µM, 100% = signal doubled over neutral wells] (inactive). For the compound `O=C(Nc1nccs1)c1cc(N2CCOCC2)nc2ccccc12`, the max activation was -23.7% (inactive). With `COc1ccc(-c2nc(N3CCC(C)CC3)[nH]c(=O)c2C#N)cc1`, the max activation was 28.1% [at 11 µM, 100% = signal doubled over neutral wells] (inactive). As for `COc1ccc(C)c(-n2c(=O)n(Cc3ccccc3)c(=O)c3[nH]cnc32)c1`, the max activation was 38.9% [at 0.42 µM, 100% = signal doubled over neutral wells] (inactive). Take `COc1cccc(-n2c(=O)n(Cc3ccccc3)c(=O)c3[nH]cnc32)c1C`: the max activation is 14.5% (inactive). Take `CCc1nc2c(OCc3ccccc3C)cccn2c1N(C)C(=O)c1ccco1`: the max activation was -25.5% (inactive). Turning to `C=CCNC(=S)Nc1ccc2cn[nH]c2c1`, the max activation was -18.8% [at 0.0016 µM, 100% = signal doubled over neutral wells] (inactive). As for `O=C(Nc1ccnn1C1CCN(C2CCC2)CC1)c1ccccc1Cl`, the figure is -5.42% (inactive); as for `COc1ccc(N2C(=O)CC(Sc3nc(C)cc(C)c3C#N)C2=O)cc1` (stereo not given), -11.1% [at 11 µM, 100% = signal doubled over neutral wells] (inactive); as for `CCNc1nc(NCC)nc(Nn2cnnc2)n1`, -14.4% [at 0.42 µM, 100% = signal doubled over neutral wells] (inactive).

`CC(C)Cn1nc(-c2ccccc2)c2ccccc2c1=O`: the max activation is -16.6% [at 0.0016 µM, 100% = signal doubled over neutral wells] (inactive).

As to `Cc1ccc(-c2[nH]nc3c2C(c2cccnc2)C(C#N)=C(N)O3)cc1` (stereo not given), the max activation was 36.3% [at 0.0016 µM, 100% = signal doubled over neutral wells] (inactive). As to `COCCNc1nc(NCCCN(C)C)c2sccc2n1`, the max activation is -23.1% (inactive). `COCCNc1nc(Oc2ccc(C(N)=O)cc2)c2sccc2n1`: the max activation was -20.7% [at 0.0016 µM, 100% = signal doubled over neutral wells] (inactive).

On to `CCCN1Cc2cccc(C(=O)NCc3ccccc3)c2C1=O`, for which the max activation is -24.8% [at 0.046 µM, 100% = signal doubled over neutral wells] (inactive). As for `Cc1ccc2c(c1)CCCN2C(=O)c1ccc2c(c1)OCO2`, the figure is -14.4% [at 0.0016 µM, 100% = signal doubled over neutral wells] (inactive). For the compound `CCOc1ccc(CCNC(=O)COc2cccc(-n3cnnn3)c2)cc1OCC`, the max activation is -22.6% [at 0.005 µM, 100% = signal doubled over neutral wells] (inactive). In the case of `CCOc1ccc(CCNC(=O)COC(=O)c2cccnc2SC)cc1OCC`, the max activation was -22.4% [at 0.0016 µM, 100% = signal doubled over neutral wells] (inactive). With `COc1ccccc1Nc1c2c(nc3ccc(N)cc13)CCCC2`, the max activation was -15.8% [at 0.135 µM, 100% = signal doubled over neutral wells] (inactive).
